Measurements taken from PubChem BioAssay AID1220 (Sanford-Burnham Center for Chemical Genomics, 2008).
Among all 190,000 compounds or so, about 1,300 (0.68%) were called active. No stated cut-off is given here; in the data, active means inhibition above about 50%; inactive means the rest. Shown is part of a subset that was picked to be rich in actives.

Biological target: Mannose-6-phosphate isomerase (Homo sapiens) (UniProt P34949)
Assay: MPI inhibition at elevated mannose 6-phosphate – biochemical, fluorescence intensity, high mannose 6-phosphate, primary screen (AID 1220)
Conditions: recombinant PMI enzyme, coupled fluorescence intensity; at 20 µM; active compounds read high

Chain of Mannose-6-phosphate isomerase (Homo sapiens) (P34949 whole entry, looked up): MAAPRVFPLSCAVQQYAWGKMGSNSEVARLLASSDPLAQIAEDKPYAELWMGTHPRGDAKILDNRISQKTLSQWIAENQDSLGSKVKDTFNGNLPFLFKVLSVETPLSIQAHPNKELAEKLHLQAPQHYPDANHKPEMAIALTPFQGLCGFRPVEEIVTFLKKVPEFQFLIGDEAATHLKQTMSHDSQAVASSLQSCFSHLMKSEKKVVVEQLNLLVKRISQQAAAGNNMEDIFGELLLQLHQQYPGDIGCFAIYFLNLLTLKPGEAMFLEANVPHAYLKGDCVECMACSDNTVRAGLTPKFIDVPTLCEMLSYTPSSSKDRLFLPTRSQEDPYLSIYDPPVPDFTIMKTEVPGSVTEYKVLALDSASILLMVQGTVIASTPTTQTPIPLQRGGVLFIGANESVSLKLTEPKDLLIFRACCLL

inhibition, active:
Cn1c(CNc2ccccc2O)nc2ccccc21 61.3%
Oc1c(Br)cc(Br)cc1C=Nc1ccc2c(c1)OCCO2 59.7%
CCC(=O)N(C1=C(NC(C)C)C(=O)c2ccccc2C1=O)C(C)C 58.2%
CN(C)N1C(N)=C(C#N)C(c2ccsc2)C2=C1CCCC2=O (stereo unspecified) 61%
COc1cc(/C=C(\C#N)c2nc3ccc(C)cc3[nH]2)cc([N+](=O)[O-])c1O 64.5%
O=C1CCCC2=C1C(c1ccc(O)c(O)c1)c1c(ccc3ncccc13)N2 (stereo unspecified) 52.9%
Cc1nc2ccccc2nc(C)c1=NO 54.2%
Cc1nc(SCC(=O)c2ccccc2)n[nH]1 51.2%
C=CCn1c(O)c(CN2CCOCC2)c(C)c(C#N)c1=O 56.6%
COc1cc(/C=C2/C(C)=C(C#N)c3nc(N)c(C#N)c(C)c32)ccc1OCC(=O)O 50.9%
CCOC(=O)c1cnc(SC2CCc3ccccc3C2=O)nc1N (stereo unspecified) 53%
CCC(=O)NC(c1ccc(N(C)C)cc1)c1c(O)ccc2ccccc12 (stereo unspecified) 62%
Cc1cccc(NCC(=O)c2c(N)n(C)c(=O)n(C)c2=O)c1C 59%
Cc1nnc(N/N=C/c2ccco2)n1N 56.6%
COc1cc(CN2CCN(C(=O)CC(C)C)CC2)cc(OC)c1O 55.5%
COc1ccc(NC(=O)C(c2cc3c(cc2[N+](=O)[O-])OCO3)N(C)C)cc1 (stereo unspecified) 55.6%
Cc1nc(N)sc1-c1csc(N(C)c2ccc(O)cc2)n1 56.3%

inhibition, inactive:
COc1cc(/C=N/S(=O)(=O)CCc2ccccc2)ccc1O 14.1%
O=C(NCc1ccccc1)Nc1cccn(Cc2ccccc2Cl)c1=O 38.2%
O=C1C=C(Nc2ccc(Cl)cc2)CC(c2ccco2)C1 (stereo unspecified) 5.8%
OCCN1CCN(c2ncnc3nc[nH]c23)CC1 10.7%
CCN1C(=O)c2cccc3c(NC(=O)c4ccc(S(=O)(=O)N(C)C)cc4)ccc1c23 13.6%
COC(=O)C1=C(C)NC2=C(C(=O)CCC2)C1c1cn(Cc2ccc(Br)cc2)nc1-c1ccccc1 (stereo unspecified) 13.4%
Cc1c(C(=O)OC2CCCC2)[nH]c2c1C(=O)CC(c1ccco1)C2 (stereo unspecified) 23.1%
CCN1/C(=C/c2ccc3ccccc3[n+]2CC)C=Cc2ccccc21 17.7%
CC(=O)N1CCc2cc(NC(=O)c3ccc(C)cc3)ccc21 3.7%
O=C(/C(=N/N=C/c1ccc(O)c(O)c1O)c1ccccc1)c1ccccc1 30.5%
O=C(Nc1ccc(F)cc1F)Nc1ccc(F)cc1F -3.6%
COc1cc(C(=O)Oc2cc(C)cc(C)c2)cc(OC)c1OC 9.6%
O=C(C1=C[C@H](c2csc3ccccc23)C[C@H](OCCCCO)O1)N1CCOCC1 9.5%
CN(C)S(=O)(=O)c1cccc2c1C(=O)c1ccccc1C2=O 21%
Cc1ccc(NC2c3ncccc3C(=O)N2c2ccccc2C)cc1C (stereo unspecified) -17.7%
COc1cc(CN2CCC(C(=O)NC3CCCC3)CC2)cc(Br)c1O 14.6%
Cc1cc(C)c(C(=O)/C=C/C=C/c2ccccc2)c(=O)[nH]1 22.8%
O=C(NCc1ccccc1)C1=C[C@H](c2ccc(Br)cc2)C[C@H](OCc2ccc(CO)cc2)O1 37.7%
CC1=CC(C)(C)Nc2ccc(OC(=O)C(C)N3C(=O)c4ccccc4C3=O)cc21 (stereo unspecified) 24.3%
Cc1cc2c(cc(C(=O)OCC(=O)NCc3ccco3)n2C)s1 -6.2%
O=C1CC(=O)N(CCNc2ncc(C(F)(F)F)cc2Cl)C(=O)N1 2.4%
COc1ccc(OC)c(-n2c(=S)[nH]c3c(sc(=S)n3-c3ccccc3)c2=O)c1 9.2%
Cc1cnc(NC(=O)CC2CCCC2)s1 -13.1%
CCC(=O)N1CCN(c2ccccc2NC(=O)Cc2ccccc2)CC1 3.5%
Cc1ccc(/C=C2\C(=O)ON=C2c2ccccc2)o1 5.3%
COc1ccc(/C=N/NC(=O)c2nn(-c3ccc(C)c(C)c3)c(=O)c3ccccc23)cc1 22.6%
CCN(CC)S(=O)(=O)c1ccc(C(=O)OCn2c(SC)nnc(C)c2=O)cc1 12.1%
CCCCOC(=O)c1cc(=O)[nH]c2ccccc12 6.8%
CCCc1[nH]n(-c2nc3ccccc3s2)c(=O)c1C=NCC(C)C 0.7%
CCOC(=O)C1(Cc2ccccc2C)CCCN(Cc2cn(C)nc2C)C1 (stereo unspecified) 12.5%
COc1ccc(OCC(=O)Nc2ccc3c(c2)nc2n3CCSC2)cc1 7.8%
O=C(O)Cc1cn(Cc2ccc(F)cc2)c2ccccc12 -9.7%
S=C(NCCc1ccncc1)Nc1cccc2ccccc12 18.9%
CN(C)c1ccc(C(=O)c2ccc(N(C)C)c(N)c2)cc1N 23.2%
O=C(NNC(=S)Nc1ccccc1)c1ccc2ncccc2c1 -9.6%
O=C(OCCOCCN=C1NS(=O)(=O)c2ccccc21)C1CC(=O)N(c2ccccc2)C1 (stereo unspecified) -2.6%
CC1(C)C(=O)N(OCc2ccccc2)C(C)(C)C(=O)N1OCc1ccccc1 -1.9%
COc1ccccc1C(=O)Nc1cc2cc(Cl)ccc2oc1=O -8%
Cc1ccc(CN2CCCC(CO)(Cc3ccccc3C)C2)s1 (stereo unspecified) 13%
CN(C)NC(=S)Nc1ccc2nc(-c3ccccn3)c(-c3ccccn3)nc2c1 -38.7%
Cc1cccc(NC(=O)CC2SC(=NC3CCCCC3)NC2=O)c1 (stereo unspecified) 7.6%
CC(=O)Cc1nsc(Nc2cccc(C)c2)n1 6.5%
CCN(c1ccccc1)S(=O)(=O)c1ccc(Cl)c(NC(=O)COC(=O)C2CC2C)c1 (stereo unspecified) 6.5%
O=C1CC(NCc2ccc3c(c2)OCO3)C(=O)N1CCc1ccccc1 (stereo unspecified) 1%
COc1ccc(N2CCN(C(c3cccs3)C(C)NS(=O)(=O)c3ccccc3)CC2)cc1 (stereo unspecified) 20.1%
CC(C)OC(=O)c1cc(NC(=S)Nc2ccc([N+](=O)[O-])cc2)cc(C(=O)OC(C)C)c1 4%
Cc1ccc(/C=C/C2=NN(C)C(=O)CC2)cc1 -3.3%
Cc1nc(N2CCCC2)c2ccsc2n1 -2.9%
CC(C)(C)C1CCc2c(sc(NC(=O)CSc3nnc(-c4ccccc4)o3)c2C#N)C1 (stereo unspecified) 15.1%
CCN(CC)c1ccc(/C=N/NC(=O)OC)c(O)c1 27.7%
Cc1cccc(N2C(=O)CC(N3CCOCC3)C2=O)c1 (stereo unspecified) -1.5%
Cc1cccc(CCN(CC(=O)NC2CCCCC2)C(=O)c2csnn2)c1 -6%
Cc1ccc(N/N=C/c2c(C)c(C#N)c(=O)n(C)c2O)cc1C 23.3%
CC1CCC/C(=C\Nc2ccc(C(=O)O)cc2)C1=O (stereo unspecified) 25.7%
O=C(CCc1ccccc1)NNC(=O)C1CCCCC1 -4.6%
Cc1ccc(S(=O)(=O)c2nc(-c3ccco3)oc2SCC(=O)NCC2CCCO2)cc1 (stereo unspecified) 18.4%
CN1CC=C2C(C#N)=C(N)C(C#N)(C#N)C(CCc3ccccc3)C2C1 (stereo unspecified) 17.3%
O=[N+]([O-])c1cccc(-c2nc(N3CCOCC3)c3ccccc3n2)c1 -8.1%
Cc1cc(=O)oc(C)c1C(=O)OCC(=O)c1ccc2ccccc2c1 -11.8%
O=C(CN1CCCCC1)N1c2ccccc2Oc2ccccc21 -7.7%
Cc1cccc(C)c1NC(=O)C(=O)c1cn(C)c2ccccc12 -8.1%
O=C(Cc1cccc2ccccc12)Nc1ccc(OC(F)F)c(Cl)c1 10%
CCOC(=O)N1CCC(N2C(=O)c3ccccc3C2Nc2cc(Cl)c(OC)cc2OC)CC1 (stereo unspecified) 21.3%
CCC(=O)NC(c1ccc(OC)c(OC)c1)c1cc(Cl)c2cccnc2c1O (stereo unspecified) 41.1%
COc1ccc(Cl)cc1-n1c(C)ccc1C -6.6%
Cc1ccc(-c2nc3c(c(=O)c4ccccc4n3C)c(=O)n2-c2ccccc2)cc1 0.4%
S=C(Nc1cccc2ccccc12)N1CCN(c2ncccn2)CC1 33.6%
Clc1ccccc1Cc1noc(CN2CCCCC2CCc2ccccn2)n1 (stereo unspecified) 16.4%
Cc1c(NC(=O)OCCSc2nc(N(C)C)nc(N(C)C)n2)sc(=S)n1C 5.4%
CCn1c(=O)c(C(=O)NNS(=O)(=O)c2ccc(Cl)cc2)c(O)c2ccccc21 -7.4%
O=C(C1=C[C@H](c2csc3ccccc23)C[C@H](OCCCCO)O1)N1CCN(Cc2ccccc2)CC1 22.9%
O=[N+]([O-])c1cc(Br)c(O)c(C=Nc2ccc(N3CCOCC3)cc2)c1 40.2%
CC(C)(C)NC(=O)C(c1ccncc1)N(C(=O)Cn1nnc(-c2ccc(F)cc2)n1)c1ccccc1F (stereo unspecified) 1.9%
Cc1ccc(N2CCN(C(=S)c3ccc(-c4cccc([N+](=O)[O-])c4)o3)CC2)cc1 26.5%
COc1ccc(CN2CCN(C(=O)c3cc(OC)c(OC)c(OC)c3)CC2)cc1OC -8.2%
Cc1c(O)c(CN2CCCCC2)cc2c1oc(=O)c1ccccc12 1.8%
O=C1c2ccccc2-c2nccnc21 6.6%
CC[C@H](C)C(C(=O)N1CCN(C(=O)OC(C)(C)C)CC1)n1cc(C(Cc2ccc(O)cc2)NC(=O)OC(C)(C)C)nn1 (stereo partly specified) 6.3%
Cc1c(NC(=O)CN2CCN(c3ccc(F)cc3)CC2)c(=O)n(-c2ccccc2)n1C 5.8%
CCn1c(Cc2cccs2)nnc1SCC(=O)NC(C)(C)C -5.7%
O=C(Nc1nc2ccc(F)cc2s1)C1CCN(S(=O)(=O)c2cc([N+](=O)[O-])ccc2Cl)CC1 13.7%
Cc1ccc(C(=O)NNC(=O)C2CCN(c3nc(C)cc(C)n3)CC2)cc1 -8.6%
NCC(O)(c1ccc(Cl)cc1)c1ccc(Cl)cc1 10.4%
Cc1ccc(S(=O)(=O)Cn2nnnc2C(C)N2CCN(C(=O)c3ccco3)CC2)cc1 (stereo unspecified) 11.7%
